# From the supplement of paper PMC6555819
# How the values were obtained:
# Experiment in all cases: PBM binding z-score (relative to random genomic background probes); higher = stronger binding; sequences stand for … in GC…GCGATTGACAGCGTAGAATGAAGG
# [1] = test system: PPARg:RXRa DBDmut IVT, anti-RXR (DBD mutation: RXRa K156A/R161A, NR concentration 270 nM, RXRa partner concentration 90 nM)
# Procedure, shortened: (§1)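 Binding z-scores take random background probes as their reference. They come from custom Agilent 4×180K protein-binding microarrays incubated 1 h with ligand-free nuclear receptor dimers, with antibodies against each partner (one per run) detecting binding. Scanned fluorescence was regression-normalized.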
# [2] = test system: PPARg:RXRa IVT, anti-PPARg (NR concentration 270 nM, RXRa partner concentration 90 nM)
# Procedure, shortened: as §1
# [3] = test system: PPARg DBDmut:RXRa IVT, anti-PPARg (DBD mutation: PPARg1 K132A/R137A, NR concentration 270 nM, RXRa partner concentration 90 nM)
# Procedure, shortened: as §1
# [4] = test system: PPARg DBDmut IVT, anti-PPARg (DBD mutation: PPARg1 K132A/R137A, NR concentration 270 nM)
# Procedure, shortened: as §1
# [5] = test system: PPARg homodimer (NR concentration 180 nM)
# Procedure, shortened: as §1
# [6] = test system: PXR:RXRa (NR concentration 270 nM, RXRa partner concentration 90 nM)
# Procedure, shortened: as §1
# [7] = test system: PXR homodimer (NR concentration 270 nM)
# Procedure, shortened: as §1
# [8] = test system: RARa:RXR (NR concentration 270 nM, RXRa partner concentration 90 nM)
# Procedure, shortened: as §1
# [9] = test system: RARa homodimer (NR concentration 270 nM)
# Procedure, shortened: as §1
# [10] = test system: RARb:RXRa (NR concentration 270 nM, RXRa partner concentration 90 nM)
# Procedure, shortened: as §1
# [11] = test system: RARb homodimer (NR concentration 270 nM)
# Procedure, shortened: as §1
# [12] = test system: RARg:RXRa (NR concentration 270 nM, RXRa partner concentration 90 nM)
# Procedure, shortened: as §1
# [13] = test system: RARg homodimer (NR concentration 270 nM)
# Procedure, shortened: as §1
# [14] = test system: RXRa DBDmut IVT, anti-RXR (DBD mutation: RXRa K156A/R161A, NR concentration 90 nM)
# Procedure, shortened: as §1
# [15] = test system: RXRa homodimer (NR concentration 180 nM)
# Procedure, shortened: as §1
# [16] = test system: THRa:RXRa (NR concentration 90 nM, RXRa partner concentration 90 nM)
# Procedure, shortened: as §1
# [17] = test system: THRa homodimer (NR concentration 90 nM)
# Procedure, shortened: as §1
# [18] = test system: VDR:RXRa (NR concentration 270 nM, RXRa partner concentration 90 nM)
# Procedure, shortened: as §1
# [19] = test system: VDR homodimer (NR concentration 270 nM)
# Procedure, shortened: as §1
Sequence,PBM binding z-score [1],PBM binding z-score [2],PBM binding z-score [3],PBM binding z-score [4],PBM binding z-score [5],PBM binding z-score [6],PBM binding z-score [7],PBM binding z-score [8],PBM binding z-score [9],PBM binding z-score [10],PBM binding z-score [11],PBM binding z-score [12],PBM binding z-score [13],PBM binding z-score [14],PBM binding z-score [15],PBM binding z-score [16],PBM binding z-score [17],PBM binding z-score [18],PBM binding z-score [19]
TGTCAAAGTTCGAAGGTAACGTAAGTATCCACAC,-0.516,2.26,1.29,0.86,0.387,1.64,0.292,2.13,0.23,2.34,1.02,2.38,1.83,1.74,2.23,1.44,0.0268,1.78,0.722
CGTCCAACGTCAATGCTAGGTCAGTGAAAGCATT,0.0923,0.146,-0.91,-0.198,-0.138,0.124,-0.688,0.602,-0.434,1.33,2.01,1.36,1.14,0.107,0.267,1.6,0.388,0.103,-0.0849
TAGCCTAGATCATTCAGGGGCCAGTATAGAAAGC,1.21,1.03,-0.343,0.115,-0.77,-0.495,-0.234,0.0251,-0.596,0.0871,0.182,0.658,0.249,-0.277,0.341,0.0485,-0.624,-0.321,-0.00416
ATCTCTAGGTAACAAGTTAAGTGAAAGAGAGGAC,3.26,2.85,1.87,1.54,0.926,0.289,0.574,0.842,0.894,0.723,0.585,0.726,0.704,-0.00477,0.663,1.29,0.846,0.232,0.307
ACTATTAGTTGACTTAGGCCAACCGATACGACGC,0.581,0.623,1.41,1.22,1.1,0.168,0.397,0.152,0.685,0.896,0.826,0.899,0.91,0.805,0.539,0.898,0.912,0.432,0.435
CTCGAAAGGTCGGTTGAGGTGATTATACGGATAA,0.246,0.642,0.351,0.785,1.2,3.74,0.3,2.2,0.287,2.85,2,2.51,2.53,0.846,2.12,4.96,1.15,3.1,0.404
ACTAGAAGGCCAAGTTTGGGTCACTCAAACAAAG,0.0334,1.25,-0.516,-0.287,0.742,1.2,-0.219,2.15,-0.267,2.71,2.88,3.27,2.36,0.0906,1.29,3,1.32,1.28,0.626
CAGCCTAGATCAGGGCCAGTATAGGAGGAACGTT,-0.475,-0.568,-0.718,-0.931,-0.197,-0.797,-0.456,-0.741,-0.525,-0.399,-0.147,-0.262,-0.227,-0.728,-0.559,-0.634,-0.417,-0.746,-0.384
CGTCCAAGGTCAGCCGGTCAGTGAAAGCGACGTG,2.51,2.75,-0.217,-1.45,2.55,2.9,0.408,3.71,0.671,5,4.5,5.54,6.43,2.56,3.93,3.58,1.93,3.32,0.973
CCAGACAGGTGAGAAGGTGACTCAGCCTCGATTA,1.19,0.996,0.0696,-0.454,0.821,-0.175,0.603,0.235,0.708,1.02,1.23,1.04,0.771,-0.175,0.552,0.445,0.379,-0.0388,-0.284
ATCTCTAGGTAAAAGTTCAGTCAATCCCGAGGAT,2.32,4.22,1.46,1.49,1.74,2.36,2.13,1.68,1.1,2.64,2.54,2.1,2.2,1.12,1.7,1.53,0.584,1.45,2.36
ATATGAAGGTTACATCCGGGTCATTCAGGCTATG,2.04,3.33,1.37,1.68,3.27,4.21,2.67,4.2,0.977,3.16,3.52,4.75,2.62,1.08,3.74,4.11,2.47,4.85,2.96
ACAAACAGGTGAGTGAAGGTAACTCAGCTGGACG,1.21,1.19,0.208,0.336,0.244,-0.255,-0.143,0.192,0.0567,0.585,0.000775,0.131,0.536,-0.35,0.457,1.5,-0.581,-0.124,-0.41
TGAATGAGGTGATAAGATCAGGGAACGTTGCAAA,1.64,2.01,0.612,0.281,-0.472,-0.0646,-0.0145,0.43,-0.23,0.351,-0.0418,0.599,0.324,-0.998,0.631,1.43,0.185,-0.169,-0.465
GCTTGTAGCTCAAGGTTAAGAAAGACTAAGCTAA,-0.582,-0.296,-0.734,-0.739,-0.599,0.28,-0.587,0.556,-0.601,0.721,-0.0742,0.0545,-0.162,-0.204,0.541,0.986,-0.586,-0.0239,-0.603
